Measured values reported in PubChem BioAssay (Tox21).
Records with an inconclusive call do not appear. Entries that show only a call come without a potency. Activity calls are given as the source filed them. The call rests on the fitted dose curve; in most records, active means well fitted activation curve with a large enough effect in the signal ratio in the repeat runs (not every such curve was filed as active); inconclusive means weak or mixed curves, or effect the other way; inactive means no such curve, though single readings can be large or run the other way; the % refers to the signal ratio.
Potency means the concentration at half of the fitted maximal effect.

Assay: qHTS assay for small molecule agonists of the antioxidant response element (ARE) signaling pathway (AID 743202)
Details: HepG2 ARE-bla reporter, beta-lactamase FRET, 16 h; series mostly up to 73.3 µM
From the text: U.S. Tox21 Program National Center for Advancing Translational Sciences [NCATS] NIH Chemical Genomics Center [NCGC] U.S. Environmental Protection Agency [EPA] National Institutes of Environmental Health Sciences [NIEHS] National Toxicology Program [NTP] U.S. Food and Drug Administration [FDA] Tox21 Assay Overview: Oxidative stress has been implicated in the pathogenesis of a variety of diseases ranging from cancer to neurodegeneration. The antioxidant response element (ARE) signaling pathway plays an important role in the amelioration of oxidative stress. The CellSensor ARE-bla HepG2 cell line (Invitrogen) can be used for analyzing the Nrf2/antioxidant response signaling pathway. Nrf2 (NF-E2-related factor 2) and Nrf1 are transcription factors that bind to AREs and activate these genes. The CellSensor ARE-bla Hep G2 cell line contains a beta-lactamase reporter gene under control of the Antioxidant Response Element (ARE) stably integrated into HepG2 cells. The activation of the report gene under culture conditions can be detected by fluorescence intensity. This cell line has been used to screen the Tox21 10K compound library to identify agonists that induce oxidative stress.
Tox21 Assay Protocol Summary: The ARE-bla cells were dispensed at 2,000 cells/5 ul/well in 1536-well black wall/clear bottom plates using a Multidrop dispenser. After the assay plates were incubated at a 37 C/5% CO2 incubator for 5 hours, 23 nL of compounds dissolved in DMSO, positive controls or DMSO only was transferred to the assay plate by a pin tool. The plates were incubated at 37 C for 16 hours. After 1 uL of LiveBLAzer B/G FRET substrate was added using a Flying Reagent Dispenser, the plates were incubated at room temperature for 2 hours, and fluorescence intensity was measured by an Envision plate reader.
In the case of `O=C(O)c1ccc(C(=O)O)c(C(=O)O)c1`, the Potency is reported as “inactive”.
With `CC(C)OP(=O)(CP(=O)(OC(C)C)OC(C)C)OC(C)C` the Potency was “inactive”.
For `CC1(C)CC(N)CC(C)(CN)C1` (stereo not given), the Potency was “inactive”.
For `COc1ccc([N+](=O)[O-])cc1N`, the Potency was “inactive”.
In the case of `C=CCCCCCCCCC(=O)O`, the Potency is reported as “inactive”.
With `COCCCN` the Potency was “inactive”.
With `CCNc1cccc(C)c1` the Potency was “inactive”.
In the case of `COC(=O)c1cccnc1`, the Potency is reported as “inactive”.
In the case of `O=S(=O)(O)c1ccc(N=Nc2c(O)ccc3cc(S(=O)(=O)O)ccc23)cc1`, the Potency is reported as “inactive”.
For `COc1cc(OC)c(C(=O)CCCN2CCCC2)c(OC)c1`, the Potency was “inactive”.
For `O=c1[nH]cnc2[nH]ncc12`, the Potency was “inactive”.
For `COC(=O)CCCC(=O)OC`, the Potency was “inactive”.
For `O=C1C(c2[nH]c3ccccc3c2O)=Nc2ccccc21`, the Potency was 18.8 µM (active).
For `N#Cc1ccccc1`, the Potency was “inactive”.
For `C=Cc1ccc(C)cc1`, the Potency was “inactive”.
With `CCc1ccccc1CC` the Potency was “inactive”.
In the case of `CC(=O)CCC=C(C)C`, the Potency is reported as “inactive”.
In the case of `CCCCC(C=O)CC` (stereo not given), the Potency is reported as “inactive”.
In the case of `CC(C)CCCCCCCOC(=O)CCCCC(=O)OCCCCCCCC(C)C`, the Potency is reported as “inactive”.
In the case of `O=C1CCCC1`, the Potency is reported as “inactive”.
With `CC(O)CC(C)(C)O` (stereo not given) the Potency was “inactive”.
With `CC(CCO)CC(C)(C)C` (stereo not given) the Potency was “inactive”.
With `CCCOC(=O)c1ccccc1` the Potency was “inactive”.
With `CC(=O)Oc1ccc(C)cc1` the Potency was “inactive”.
With `NC(=S)NNC(N)=S` the Potency was “inactive”.
With `CCCCCCCCCCO` the Potency was “inactive”.
With `CCCCCCO` the Potency was “inactive”.
With `O=C(O)CCCCCCCCC(=O)O` the Potency was “inactive”.
In the case of `CC(=O)OCc1ccccc1`, the Potency is reported as “inactive”.
In the case of `C=C(C)[C@H]1CC=C(C)C(=O)C1`, the Potency is reported as “inactive”.
With `NCCNCCN` the Potency was “inactive”.
In the case of `N[C@H](Cc1c[nH]c2ccccc12)C(=O)O`, the Potency is reported as “inactive”.
With `CC(C)=CCl` the Potency was “inactive”.
For `O=C(O)/C=C/C(=O)O`, the Potency was “inactive”.
In the case of `C=CC(=O)OCCC(=O)O`, the Potency is reported as 9.69 µM (active).
With `O=C(O)c1cc2ccccc2cc1O` the Potency was “inactive”.
In the case of `CC(C)c1cccc(C(C)C)c1`, the Potency is reported as “inactive”.
With `CCCCCCCO` the Potency was “inactive”.
In the case of `COc1ccc(N)c(C)c1`, the Potency is reported as “inactive”.
For `OC1C(O)C(O)C(O)C(O)C1O` (stereo not given), the Potency was “inactive”.
